Drawing on PubChem BioAssay (NCI), this text covers growth for eight compounds.

Structures are written as SMILES. Values joined by “and” are separate entries in the source; they are usually repeats but may differ in a detail not shown here. Equal entries are not always repeated. About 83,000 compounds went through this panel and 20% of them were active in at least one assay; those are over-represented in the sample as a whole.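 Method: cells in 96-well plates; compound added at one concentration; 48 h incubation; percent growth measured; values under 10 scored active.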 Active and inactive are the calls of the source.

Test systems include HCT-15 colon; HT29 colon; SNB-75 CNS; SNB-19 CNS; U251 CNS; PC-3 prostate; SK-MEL-5 melanoma; UACC-62 melanoma; LOX IMVI melanoma; SK-MEL-28 melanoma; SK-MEL-2 melanoma; SN12C renal; UO-31 renal; TK-10 renal; ACHN renal; CAKI-1 renal; A498 renal; CCRF-CEM leukemia; MOLT-4 leukemia; EKVX NSCLC.
What all share (experiment): NCI-60 one-dose screen, 48 h (100 = growth as untreated, 0 = no growth, -100 = all killed)
Holding throughout (details): 10 µM unless noted

Consider `C=C1C(=O)O[C@H]2[C@H]1CC/C(CNS(=O)(=O)c1ccc3ccccc3c1)=C\CC[C@@]1(C)O[C@@H]21`, for which the growth in the experiment on HCT-15 colon was -78.5% (active); with HT29 colon, -78.2% (active); with SNB-75 CNS it was 38.2% (inactive); in the experiment with SNB-19 CNS it was 71.9% (inactive); with U251 CNS it was 48.9% (inactive); with PC-3 prostate, 53.6% (inactive). In addition, the growth was 31.8% (inactive) with SK-MEL-5 melanoma; -12% (active) with UACC-62 melanoma; -84.8% (active) in the experiment on LOX IMVI melanoma; -8.36% (active) in the experiment on SK-MEL-28 melanoma; 43.7% (inactive) with SK-MEL-2 melanoma; 29.1% (inactive) with SN12C renal. Besides, the growth was -88% (active) in the experiment with UO-31 renal; -78.5% (active) with TK-10 renal; -39.3% (active) in the experiment on ACHN renal; 15.3% (inactive) in the experiment on CAKI-1 renal; 58.2% (inactive) with A498 renal; -18.1% (active) with CCRF-CEM leukemia. The growth in the experiment on MOLT-4 leukemia is -27.6% (active).
As to `COc1ccc(N2CCN(S(=O)(=O)c3oc(-c4ccccc4)nc3C#N)CC2)cc1`, the growth with HCT-15 colon was 9.51% (active); with HT29 colon it was 50.6% (inactive); in the experiment on SNB-75 CNS it was 93.4% (inactive); in the experiment on SNB-19 CNS it was 92.2% (inactive); in the experiment on U251 CNS it was 88.2% (inactive); with PC-3 prostate it was 92% (inactive). Also, the growth in the experiment with SK-MEL-5 melanoma is 81.2% (inactive); with UACC-62 melanoma, 85.5% (inactive); with LOX IMVI melanoma it was 4.64% (active); with SK-MEL-28 melanoma it was 98.6% (inactive); in the experiment with EKVX NSCLC, 118% (inactive); in the experiment on SN12C renal, 68.9% (inactive). Moreover, the growth with UO-31 renal was 85.9% (inactive); with TK-10 renal it was 71.6% (inactive); in the experiment with ACHN renal, 79.2% (inactive); in the experiment with CAKI-1 renal, 107% (inactive); with A498 renal, 128% (inactive); with CCRF-CEM leukemia it was 4.32% (active). Further, in the experiment with MOLT-4 leukemia, the growth was 3.95% (active).
In the case of `CN1CCN(CCNC(=O)c2cccc(CN3c4cccc5c4C(=Cc4cccnc43)N(C)C5=O)c2)CC1`, the growth in the experiment on HCT-15 colon is 10.7% (inactive); in the experiment on HT29 colon, 17.7% (inactive); with SNB-75 CNS it was -11.2% (active); in the experiment with SNB-19 CNS, 42.9% (inactive); with U251 CNS it was 48.2% (inactive); in the experiment on PC-3 prostate, 39.6% (inactive). The growth with SK-MEL-5 melanoma was 12.9% (inactive); in the experiment on UACC-62 melanoma it was 17.3% (inactive); with LOX IMVI melanoma, 8.25% (active); with SK-MEL-28 melanoma it was 67.8% (inactive); with EKVX NSCLC it was 40.8% (inactive); in the experiment on SN12C renal it was 42.8% (inactive). Further, the growth in the experiment with UO-31 renal was 14.3% (inactive); in the experiment on TK-10 renal it was 25.4% (inactive); in the experiment with ACHN renal, 23.5% (inactive); in the experiment on CAKI-1 renal, 8.78% (active); in the experiment on A498 renal it was 30.9% (inactive); with CCRF-CEM leukemia, 47% (inactive). Moreover, the growth in the experiment on MOLT-4 leukemia was 47.4% (inactive).
On to `O=C1CCc2c(sc3[nH]c(=S)n(Cc4ccc(Cl)cc4)c(=O)c23)C1`, for which the growth with HCT-15 colon was -13.5% (active); in the experiment on HT29 colon it was 14.5% (inactive); in the experiment with SNB-75 CNS it was 3.19% (active); with SNB-19 CNS, 19.8% (inactive); in the experiment on U251 CNS, 5.03% (active); in the experiment on PC-3 prostate, 3.57% (active). Besides, the growth in the experiment on SK-MEL-5 melanoma was -81.1% (active); in the experiment with UACC-62 melanoma, 0.777% (active); in the experiment with LOX IMVI melanoma, 2.41% (active); in the experiment on SK-MEL-28 melanoma, 19.6% (inactive); in the experiment on EKVX NSCLC, -2.48% (active); with SN12C renal it was 5.94% (active). Also, the growth with UO-31 renal is -6.54% (active); in the experiment on TK-10 renal, 15.3% (inactive); in the experiment on ACHN renal, 6.08% (active); with CAKI-1 renal it was 3.79% (active); in the experiment with A498 renal, -2.71% (active); with CCRF-CEM leukemia, -9.46% (active). Also, the growth in the experiment on MOLT-4 leukemia is 18% (inactive).
`Cc1c(O)c(O)cc2c3c(oc12)CC(c1ccc2c(c1)OCO2)CC3=O` (configuration not stated): the growth was 64.5% (inactive) with HCT-15 colon; 94.3% (inactive) with HT29 colon; 87.8% (inactive) in the experiment on SNB-75 CNS; 101% (inactive) in the experiment with SNB-19 CNS; 100% (inactive) with U251 CNS; 81.1% (inactive) in the experiment on PC-3 prostate. The growth with SK-MEL-5 melanoma was 82.1% (inactive); in the experiment on UACC-62 melanoma, 53.4% (inactive); with LOX IMVI melanoma, 59.7% (inactive); in the experiment on SK-MEL-28 melanoma, 105% (inactive); with EKVX NSCLC it was 79% (inactive); in the experiment on SN12C renal, 94.9% (inactive). The growth in the experiment on UO-31 renal was 56% (inactive); in the experiment on TK-10 renal it was 115% (inactive); in the experiment with ACHN renal it was 75.9% (inactive); in the experiment on CAKI-1 renal, 98.6% (inactive); in the experiment with A498 renal, 102% (inactive); in the experiment with CCRF-CEM leukemia, 69.3% (inactive). Besides, the growth in the experiment with MOLT-4 leukemia was 84.4% (inactive).
In the case of `O=c1c2c([nH]c3ccccc13)CCCC2`, the growth was 94.8% (inactive) and 23.8% (inactive) in the experiment on HCT-15 colon; 102% (inactive) and 2.59% (active) in the experiment on HT29 colon; 33.5% (inactive) with SNB-75 CNS; 102% (inactive) and 56.9% (inactive) in the experiment with SNB-19 CNS; 97.4% (inactive) and 24.3% (inactive) with U251 CNS; 85.3% (inactive) and 57.9% (inactive) in the experiment on PC-3 prostate. In addition, the growth in the experiment on SK-MEL-5 melanoma was 99.3% (inactive) and 37.5% (inactive); in the experiment with UACC-62 melanoma it was 89.6% (inactive) and 53.7% (inactive); in the experiment with LOX IMVI melanoma, 102% (inactive) and 37.3% (inactive); with SK-MEL-28 melanoma, 106% (inactive) and 53.8% (inactive); in the experiment on EKVX NSCLC, 103% (inactive); in the experiment on SN12C renal, 95.8% (inactive) and 56.5% (inactive). Further, the growth with UO-31 renal was 87.6% (inactive) and 50.4% (inactive); with TK-10 renal, 104% (inactive) and 62.2% (inactive); with ACHN renal, 96.5% (inactive) and 57.9% (inactive); in the experiment with CAKI-1 renal it was 98.6% (inactive) and 54.6% (inactive); in the experiment with A498 renal, 102% (inactive) and 49.1% (inactive); in the experiment on CCRF-CEM leukemia, -32.1% (active) and 37.1% (inactive). The growth in the experiment on MOLT-4 leukemia was 83.4% (inactive) and 34.7% (inactive).
In the case of `O=C(/C=C\c1ccc(Cl)c(Cl)c1)c1ccccc1`, the growth in the experiment with HCT-15 colon was 65.6% (inactive) and 100% (inactive); with HT29 colon it was 37.5% (inactive) and 88.8% (inactive); with SNB-75 CNS it was 98.5% (inactive) and 99.9% (inactive); in the experiment with SNB-19 CNS it was 86.9% (inactive) and 98.4% (inactive); in the experiment with U251 CNS, 85.3% (inactive); in the experiment on PC-3 prostate it was 98.8% (inactive) and 87.6% (inactive). Further, the growth in the experiment on SK-MEL-5 melanoma was 97.2% (inactive) and 101% (inactive); in the experiment on UACC-62 melanoma, 91.7% (inactive) and 95.9% (inactive); in the experiment on LOX IMVI melanoma, 10.8% (inactive) and 91.5% (inactive); with SK-MEL-28 melanoma, 102% (inactive) and 108% (inactive); in the experiment with SK-MEL-2 melanoma, 119% (inactive) and 109% (inactive); with SN12C renal, 96.1% (inactive) and 104% (inactive). Moreover, the growth in the experiment with UO-31 renal is 72.2% (inactive) and 84.2% (inactive); with TK-10 renal, 80.6% (inactive) and 103% (inactive); in the experiment on ACHN renal, 95.2% (inactive) and 105% (inactive); with CAKI-1 renal, 96.7% (inactive) and 89.5% (inactive); in the experiment with A498 renal it was 74.1% (inactive) and 77.3% (inactive); with CCRF-CEM leukemia, 45.5% (inactive) and 91.1% (inactive). In the experiment on MOLT-4 leukemia, the growth was 77.4% (inactive) and 103% (inactive).
Regarding `O=C(CCl)N(O)c1ccc(/C=C/c2ccccc2)cc1`, the growth with HCT-15 colon was 78.3% (inactive) and 66.3% (inactive); in the experiment with HT29 colon, 73.1% (inactive) and 38.7% (inactive); in the experiment on SNB-75 CNS, 95.9% (inactive) and 96.3% (inactive); with SNB-19 CNS, 90.1% (inactive) and 86.7% (inactive); in the experiment on U251 CNS, 81.5% (inactive) and 73.5% (inactive); with PC-3 prostate it was 85.7% (inactive) and 86.6% (inactive). Further, the growth with SK-MEL-5 melanoma is 68.6% (inactive) and 65.3% (inactive); with UACC-62 melanoma, 74.6% (inactive) and 72.2% (inactive); in the experiment on LOX IMVI melanoma, 46.8% (inactive) and 36.1% (inactive); with SK-MEL-28 melanoma, 107% (inactive) and 112% (inactive); with EKVX NSCLC, 81.7% (inactive); in the experiment on SN12C renal it was 63.3% (inactive) and 48.8% (inactive). Further, the growth was 66.4% (inactive) and 65.2% (inactive) in the experiment on UO-31 renal; 89.7% (inactive) and 81.1% (inactive) in the experiment with TK-10 renal; 97.8% (inactive) and 87.6% (inactive) in the experiment on ACHN renal; 95.3% (inactive) and 91.1% (inactive) in the experiment with CAKI-1 renal; 69.2% (inactive) and 87.1% (inactive) in the experiment with A498 renal; -4.68% (active) and 10.3% (inactive) in the experiment on CCRF-CEM leukemia. In addition, the growth in the experiment on MOLT-4 leukemia was 7.08% (active) and 12.4% (inactive).
